Results filed as inconclusive are left out. Calls of active or inactive are those of the source. Unless noted, calls follow the shape of the dose curve; as a rule, active = well fitted curve in the direction sought with a large enough effect in the repeat runs; inconclusive = weak or mixed curves; inactive = no such curve, though single readings can be large; an effect the other way counts as inactive or inconclusive.
Tests used:
[1] = biological target: Thyrotropin receptor (Homo sapiens) (UniProt P16473); test: qHTS assay to identify small molecule antagonists of the thyroid stimulating hormone receptor (TSHR) signaling pathway (AID 1259385; calls by dose curve; also: nearly all actives have a fitted effect of over 20% in size)
Thyrotropin receptor (Homo sapiens), sequence (P16473 whole entry, looked up): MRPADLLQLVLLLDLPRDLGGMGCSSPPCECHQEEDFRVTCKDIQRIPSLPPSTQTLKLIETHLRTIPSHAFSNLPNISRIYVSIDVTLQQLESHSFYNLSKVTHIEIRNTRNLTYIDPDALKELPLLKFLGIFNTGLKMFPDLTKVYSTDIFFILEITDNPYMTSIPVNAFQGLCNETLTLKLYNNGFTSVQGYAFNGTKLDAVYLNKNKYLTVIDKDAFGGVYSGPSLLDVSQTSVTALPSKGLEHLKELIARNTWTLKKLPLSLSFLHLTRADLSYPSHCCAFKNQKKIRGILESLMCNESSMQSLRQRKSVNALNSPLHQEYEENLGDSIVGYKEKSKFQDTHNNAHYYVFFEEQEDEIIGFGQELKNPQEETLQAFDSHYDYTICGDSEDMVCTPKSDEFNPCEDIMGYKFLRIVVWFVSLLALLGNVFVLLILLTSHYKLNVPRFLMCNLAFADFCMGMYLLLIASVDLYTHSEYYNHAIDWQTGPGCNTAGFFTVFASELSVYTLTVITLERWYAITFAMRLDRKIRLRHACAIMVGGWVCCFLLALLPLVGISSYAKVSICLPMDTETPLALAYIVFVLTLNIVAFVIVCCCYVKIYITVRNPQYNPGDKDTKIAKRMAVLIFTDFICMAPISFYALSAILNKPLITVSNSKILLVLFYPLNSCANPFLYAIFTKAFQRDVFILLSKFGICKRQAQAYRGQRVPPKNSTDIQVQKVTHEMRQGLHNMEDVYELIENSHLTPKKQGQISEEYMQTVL
How it was run: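 TSHR-HEK293 cells were plated and held 18 h at 37C/5% CO2, then given compound plus Ro20-1724 and stimulated with TSH at 1.5 ng/mL final. After 30 min at room temperature, cAMP was detected with cAMP-d2/anti-cAMP-cryptate (1 h) by fluorescence.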

[2] = qHTS assay to identify small molecule agonists of the estrogen receptor alpha (ER-alpha) signaling pathway in the presence of an antagonist - cell viability counter screen (AID 1259386);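 also: series mostly up to about 92 µM; cells exposed to compounds for 22 h at 37 °C before the viability read; nearly all actives have a fitted effect of over 30% in size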
How it was run: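 Read-out: CellTiter-Fluor fluorescence after 1hr reagent incubation, measured in the same wells as the luciferase readout. VM7Luc4E2 cells were exposed to 15 compound concentrations with 10.0nM ICI-182,780 for 22hr at 37C.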

[3] = biological target: Progesterone receptor (Homo sapiens) (UniProt P06401); test: qHTS assay to identify small molecule agonists of the progesterone receptor (PR) signaling pathway (AID 1346784; calls by dose curve; also: nearly all actives have a fitted effect of over 30% in size)
Progesterone receptor (Homo sapiens), sequence (P06401 whole entry, looked up): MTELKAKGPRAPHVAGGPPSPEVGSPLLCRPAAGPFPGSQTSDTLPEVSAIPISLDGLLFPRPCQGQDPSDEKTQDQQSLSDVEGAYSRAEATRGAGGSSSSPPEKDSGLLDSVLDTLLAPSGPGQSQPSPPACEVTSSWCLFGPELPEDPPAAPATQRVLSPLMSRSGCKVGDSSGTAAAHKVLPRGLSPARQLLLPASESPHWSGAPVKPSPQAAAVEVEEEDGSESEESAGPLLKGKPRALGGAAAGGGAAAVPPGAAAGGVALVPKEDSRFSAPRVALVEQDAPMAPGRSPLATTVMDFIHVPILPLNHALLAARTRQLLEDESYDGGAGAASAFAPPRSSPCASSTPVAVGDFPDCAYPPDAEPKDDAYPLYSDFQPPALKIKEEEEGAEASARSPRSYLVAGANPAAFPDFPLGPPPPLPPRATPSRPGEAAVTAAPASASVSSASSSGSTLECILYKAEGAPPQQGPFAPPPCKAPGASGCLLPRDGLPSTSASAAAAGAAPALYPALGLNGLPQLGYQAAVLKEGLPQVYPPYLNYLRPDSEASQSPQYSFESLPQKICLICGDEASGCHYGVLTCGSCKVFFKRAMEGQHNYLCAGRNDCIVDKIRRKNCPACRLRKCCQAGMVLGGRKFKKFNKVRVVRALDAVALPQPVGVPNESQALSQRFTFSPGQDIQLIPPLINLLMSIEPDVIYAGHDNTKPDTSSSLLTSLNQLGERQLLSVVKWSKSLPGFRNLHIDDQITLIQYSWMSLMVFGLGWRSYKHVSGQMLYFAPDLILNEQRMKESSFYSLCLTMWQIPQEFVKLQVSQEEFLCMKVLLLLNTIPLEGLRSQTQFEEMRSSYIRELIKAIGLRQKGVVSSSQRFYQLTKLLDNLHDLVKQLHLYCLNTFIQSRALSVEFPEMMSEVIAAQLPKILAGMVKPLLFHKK
How it was run: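 The screen uses PR-UAS-bla HEK 293T cells in charcoal-stripped serum (2%). Compounds are applied for 16 hr at 37C after a 6 hr pre-incubation, and reporter activity is detected with a FRET beta-lactamase substrate after 2 hr at room temperature.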

[4] = biological target: Progesterone receptor (Homo sapiens) (UniProt P06401); test: qHTS assay to identify small molecule antagonists of the progesterone receptor (PR) signaling pathway (AID 1346795; active = well fitted inhibition curve with a large enough effect in the signal ratio in the repeat runs, not every such curve was filed as active; the % refers to the signal ratio)
How it was run: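 After 6 hr plating at 37C in 2% stripped-serum medium, PR-UAS-bla HEK293T cells got compounds, then 1 nM R5020. Sixteen hours later, LiveBLAzer substrate was applied for 2 hr at room temperature and fluorescence was recorded.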

[5] = qHTS assay to identify small molecule antagonists of the progesterone receptor (PR) signaling pathway - cell viability counter screen (AID 1346798); also: series mostly up to about 92 µM; nearly all actives have a fitted effect of over 50% in size
How it was run: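 Viability was determined by ATP-based luminescence (CellTiter-Glo) in PR-UAS-bla HEK293T cells cultured in 2% charcoal-stripped serum and incubated 16 hr with compounds under R5020 stimulation.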

[6] = qHTS assay to identify small molecule agonists of the progesterone receptor (PR) signaling pathway - cell viability counter screen (AID 1346799; calls by dose curve; also: nearly all actives have a fitted effect of over 45% in size)
How it was run: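 Viability was scored by ATP luminescence (CellTiter-Glo, 30 min, room temperature) in the same wells used for the reporter readout, after 16 hr compound exposure of PR-UAS-bla HEK293T cells.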

[7] = qHTS assay to identify small molecule antagonists of the TGF-beta/Smad signaling pathway - cell viability counter screen (AID 1346824); also: nearly all actives have a fitted effect of over 50% in size
How it was run: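 SBE-bla HEK 293T cells were plated overnight at 37 C, then given compounds in DMSO plus TGF-beta1 (added as 0.25 ng/mL solution) for 5 hr. After the bla read, CellTiter-Glo was added to the same wells and luminescence read after 30 min at room temperature.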

[8] = qHTS assay to identify small molecule agonists of the TGF-beta/Smad signaling pathway - cell viability counter screen (AID 1346829); also: top concentration of the series differs between compounds; nearly all actives have a fitted effect of over 45% in size
How it was run: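 Compound-treated SBE-bla HEK 293T cells (5 hr, 37 C) were assessed for viability with CellTiter-Glo in parallel with the reporter read.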

[9] = qHTS assay to identify small molecule agonists of the TGF-beta/Smad signaling pathway (AID 1346859; active = well fitted activation curve with a large enough effect in the signal ratio in the repeat runs, not every such curve was filed as active; the % refers to the signal ratio; also: series mostly up to about 77 µM)
How it was run: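 Dual-wavelength fluorescence (460/530 nm emission) quantified beta-lactamase expression under the Smad binding element in HEK 293T cells following 5 hr compound treatment at 37 C.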

[10] = biological target: Thyrotropin-releasing hormone receptor (Homo sapiens) (UniProt P34981); test: qHTS assay to identify small molecule agonists of the thyrotropin-releasing hormone receptor (TRHR) signaling pathway (AID 1346891; calls by dose curve;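 also: HEK293 cells expressing TRHR with calcium dye readout; series mostly up to about 58 µM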)
Thyrotropin-releasing hormone receptor (Homo sapiens), sequence (P34981 whole entry, looked up): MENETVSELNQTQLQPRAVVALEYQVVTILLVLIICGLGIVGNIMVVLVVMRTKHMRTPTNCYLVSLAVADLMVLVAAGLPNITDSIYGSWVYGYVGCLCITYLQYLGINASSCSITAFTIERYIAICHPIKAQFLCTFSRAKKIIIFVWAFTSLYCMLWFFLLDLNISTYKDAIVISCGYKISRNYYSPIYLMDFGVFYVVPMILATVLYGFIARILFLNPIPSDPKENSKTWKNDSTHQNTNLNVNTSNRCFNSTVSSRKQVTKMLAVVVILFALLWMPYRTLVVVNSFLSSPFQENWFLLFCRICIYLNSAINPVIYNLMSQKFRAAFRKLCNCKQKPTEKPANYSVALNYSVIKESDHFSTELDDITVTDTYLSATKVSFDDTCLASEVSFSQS
How it was run: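 Kinetic fluorescence (3 min, 1 s intervals) reported intracellular calcium after compound transfer onto TRHR-Hek293 cells pre-loaded with dye for 2 h at 37 °C.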

[11] = Human pregnane X receptor (PXR) small molecule agonists, qHTS cell viability counter screen (AID 1346977); also: nearly all actives have a fitted effect of over 50% in size
How it was run: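 HepG2 cells stably carrying the PXR-Luc reporter are cultured with 5% charcoal-stripped FBS and treated with compounds for 24hr. CellTiter-Fluor is added at 23hr and fluorescence is read after 1hr.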

[12] = Caspase-3/7 induction in HepG2 cells by small molecules, qHTS assay (AID 1346978); also: nearly all actives have a fitted effect of over 15% in size
How it was run: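 Wild-type HepG2 cells (2,000/well) were settled 5 h at 37 C, 5% CO2, then exposed to compounds in DMSO for 17 h. Caspase-3/7 activity was read by luminescence 30 min after adding Caspase-Glo 3/7 reagent at room temperature.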

[13] = Caspase-3/7 induction in CHO-K1 cells by small molecules, qHTS cell viability counter screen (AID 1346979); also: nearly all actives have a fitted effect of over 35% in size
How it was run: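 Seeding: 1,500 CHO-K1 cells/well. Rest: 5hr, 37C. Treatment: compounds in DMSO, 16hr. Read: CellTiter-Fluor, 1hr, fluorescence.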

[14] = Caspase-3/7 induction in CHO-K1 cells by small molecules, qHTS assay (AID 1346980); also: nearly all actives have a fitted effect of over 15% in size
How it was run: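 Wild-type cells were seeded at 1,500 per well and settled 5 hr at 37 C, 5% CO2, then exposed to DMSO-dissolved compounds for 17 hr. Caspase-Glo 3/7 reagent was added, and luminescence was read after 30min at room temperature.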

[15] = Caspase-3/7 induction in HepG2 cells by small molecules, qHTS cell viability counter screen (AID 1346981); also: series mostly up to about 92 µM; nearly all actives have a fitted effect of over 30% in size
How it was run: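 Fluorescence read-out of live-cell protease activity (CellTiter-Fluor) after 1 hr with reagent. This was measured in the same wells as the caspase-3/7 luminescence, on HepG2 cells exposed to DMSO-dissolved compounds for 16 hr at 37 C.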

[16] = biological target: Nuclear receptor subfamily 1 group I member 2 (Homo sapiens) (UniProt O75469); test: Human pregnane X receptor (PXR) small molecule agonists, qHTS assay (AID 1346982); also: nearly all actives have a fitted effect of over 35% in size
Nuclear receptor subfamily 1 group I member 2 (Homo sapiens), sequence (O75469 whole entry, looked up): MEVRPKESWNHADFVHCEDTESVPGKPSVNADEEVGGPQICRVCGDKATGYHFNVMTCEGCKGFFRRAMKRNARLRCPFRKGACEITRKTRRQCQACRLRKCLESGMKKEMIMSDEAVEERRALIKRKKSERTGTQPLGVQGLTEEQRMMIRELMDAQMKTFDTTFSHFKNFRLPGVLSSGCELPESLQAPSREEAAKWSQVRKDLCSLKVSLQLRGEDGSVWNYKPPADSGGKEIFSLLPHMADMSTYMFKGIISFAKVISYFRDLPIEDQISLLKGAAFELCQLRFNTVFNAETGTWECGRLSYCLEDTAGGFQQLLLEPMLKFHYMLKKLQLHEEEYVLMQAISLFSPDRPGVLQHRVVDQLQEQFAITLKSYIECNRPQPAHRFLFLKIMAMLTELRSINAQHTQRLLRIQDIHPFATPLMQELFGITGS
How it was run: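 HepG2 PXR-Luc reporter line, 5% charcoal-stripped FBS; 5 hr pre-incubation, compound (DMSO) 24 hr at 37 C/5% CO2; ONE-Glo 30 min RT; luminescence read-out.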

[17] = biological target: Thyrotropin-releasing hormone receptor (Homo sapiens) (UniProt P34981); test: qHTS assay to identify small molecule antagonists of the thyrotropin-releasing hormone receptor (TRHR) signaling pathway (AID 1346877; active = well fitted inhibition curve with a large enough effect in the repeat runs, not every such curve was filed as active; also: series mostly up to about 51 µM)
How it was run: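 HEK293/TRHR cells, 18 h, 37 °C; Ca2+ dye 2 h; cpd 5 min RT; TRH 1 nM final; fluorescence read 3 min, 1 s intervals; 15 concs, triplicate.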

[18] = biological target: Nuclear receptor subfamily 1 group I member 2 (Rattus norvegicus) (UniProt Q9R1A7); test: Rat pregnane X receptor (rPXR) activation by small molecules, qHTS assay (AID 1346983); conditions: rPXR luciferase reporter cells, One-Glo luminescence, 24 h; stronger effect = higher value; also: nearly all actives have a fitted effect of over 20% in size
Nuclear receptor subfamily 1 group I member 2 (Rattus norvegicus), sequence (Q9R1A7 whole entry, looked up): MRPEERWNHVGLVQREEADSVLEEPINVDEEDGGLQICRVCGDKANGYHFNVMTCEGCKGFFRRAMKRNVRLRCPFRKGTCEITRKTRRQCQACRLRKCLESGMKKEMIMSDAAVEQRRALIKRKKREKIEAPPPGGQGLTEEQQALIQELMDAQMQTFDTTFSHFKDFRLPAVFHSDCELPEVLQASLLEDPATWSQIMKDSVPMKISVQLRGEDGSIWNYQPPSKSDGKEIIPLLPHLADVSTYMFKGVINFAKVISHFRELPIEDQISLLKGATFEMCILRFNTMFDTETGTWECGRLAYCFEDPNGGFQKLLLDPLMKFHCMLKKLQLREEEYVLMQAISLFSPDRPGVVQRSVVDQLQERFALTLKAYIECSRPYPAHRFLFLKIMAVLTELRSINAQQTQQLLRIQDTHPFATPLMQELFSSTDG
How it was run: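 Cell-based rPXR luciferase reporter assay, 2,000 cells per well, rested 5hr at 37 C before compound addition in DMSO, then 24 hr at 37 C. One-Glo reagent was added and luminescence read after 30 min at room temperature.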

[19] = biological target: Nuclear receptor subfamily 1 group I member 2 (Homo sapiens) (UniProt O75469); test: CYP3A4 induction through human pregnane X receptor (PXR) by small molecules, qHTS assay (AID 1346984); also: nearly all actives have a fitted effect of over 40% in size
How it was run: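 HepG2-derived DPX-2 line carrying PXR plus a CYP3A4-promoter luciferase reporter; cells plated 5 hr, compound-exposed 24 hr at 37C. CYP3A4 activity probed with 3uM (final) Luciferin-IPA for 3hr, then luciferase read after One-Glo.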

[20] = biological target: Nuclear receptor subfamily 1 group I member 2 (Homo sapiens) (UniProt O75469); test: Human pregnane X receptor (PXR) activation by small molecules, qHTS assay (AID 1346985); also: nearly all actives have a fitted effect of over 40% in size
How it was run: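 DPX-2 cells (HepG2 co-transfected with a PXR response element and a CYP3A4-promoter luciferase construct) were seeded at 2,000 per well, rested 5 hr at 37C, then exposed to DMSO-dissolved compounds for 24 hr. Activation was read as luciferase luminescence.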
% is scaled to controls: 0 for no effect and ±100 for the full control effect.

CN1C(=O)N(C)C(O)C1O (configuration not stated)
inactive: Potency [1] | Potency [2] | Potency [3] | Potency [4] | Potency [5] | Potency [6] | Potency [7] | outcome [8] | outcome [9] | outcome [10] | Potency [11] | Potency [12] | Potency [13] | outcome [14] | Potency [15] | Potency [16]

Cc1ccc(Cl)cc1Cl
inactive: Potency [1] | Potency [2] | Potency [3] | Potency [4] | Potency [5] | Potency [6] | Potency [7] | outcome [8] | outcome [9] | outcome [17] | outcome [10] | Potency [11] | Potency [12] | Potency [13] | outcome [14] | Potency [15] | Potency [16]

CC(C)NC(=O)NC(C)C
inactive: Potency [1] | Potency [2] | Potency [3] | Potency [4] | Potency [5] | Potency [6] | Potency [7] | outcome [8] | outcome [9] | outcome [17] | outcome [10] | Potency [11] | Potency [12] | Potency [13] | outcome [14] | Potency [15] | Potency [16]

N[C@H](C(=O)O)c1ccc(O)cc1
inactive: activity change, negative = inhibition [1] -2.34% [at 19 µM] | activity change, negative = cytotoxicity [2] 3.8% [at 19 µM] | activation [3] -0.625% [at 19 µM] | Potency [4] | Potency [5] | activity change, negative = cytotoxicity [6] -6.4% [at 19 µM] | viability change, negative = cytotoxic [7] 1.75% [at 15.8 µM] | activity change, negative = cytotoxicity [8] -0.107% [at 15.8 µM] | activation [9] -1.41% [at 15.8 µM] | activity, negative = inhibition [17] 3.01% [at 10.5 µM] | activation [10] 0.371% [at 11.8 µM] | activity change, negative = cytotoxicity [11] 0.445% [at 19 µM] | caspase activation [12] -0.122% [at 19 µM] | Potency [13] | activity change, negative = cytotoxicity [15] 0.561% [at 19 µM] | activation [16] -2.7% [at 19 µM] | max activation [18] -1.63% | Potency [19] | Potency [20]

O=S(O)CO
inactive: Potency [1] | Potency [2] | Potency [3] | Potency [4] | Potency [5] | Potency [6] | Potency [7] | outcome [8] | outcome [9] | outcome [10] | Potency [11] | Potency [12] | Potency [13] | outcome [14] | Potency [15] | Potency [16]

COc1c(N2C[C@@H]3CCCN[C@@H]3C2)c(F)cc2c(=O)c(C(=O)O)cn(C3CC3)c12
inactive: Potency [1] | Potency [2] | Potency [3] | Potency [4] | Potency [5] | Potency [6] | outcome [8] | outcome [9] | Potency [11] | Potency [12] | Potency [13] | outcome [14] | Potency [15] | Potency [16] | max activation [18] -3.75% | Potency [19] | Potency [20]

N[C@H]1CN(c2c(F)cc3c(=O)c(C(=O)O)cn(C4C[C@H]4F)c3c2Cl)CC12CC2 (some centres not stated)
inactive: Potency [1] | Potency [2] | Potency [3] | Potency [4] | Potency [6] | outcome [8] | outcome [9] | outcome [17] | outcome [10] | Potency [11] | Potency [12] | Potency [13] | outcome [14] | Potency [15] | Potency [16]
